Results: publication PMC7819943, “Rice protein-binding microarrays: a tool to detect cis-acting elements near promoter regions in rice”
Over roughly 39,000 sequences, “fluorescence intensity (a.u.)” has its median near 4,300; the highest 2% begin near 39,000. What follows is part of a selection rich in the highest values, with near analogues and random picks from the rest.

biological target: T1, OsSMF1 (Oryza sativa, UniProt Q6ZLB0 1-436); assay: protein-binding microarray (RPBM); PBS, 2% BSA, 51.3 ng/ul salmon testes DNA, 50 uM zinc acetate, 200 nM TF, 25 C, 1 h; high values mean tight binding; conditions: protein: recombinant; tags: N-terminal polyhistidine and DsRed monomer fusion (pET32a); chain copies: 2; label: CyDye5-dUTP incorporated in the synthesized complementary strand; 3' TTTTT single-stranded linker to array surface; dsDNA, one strand shown
T1 sequence: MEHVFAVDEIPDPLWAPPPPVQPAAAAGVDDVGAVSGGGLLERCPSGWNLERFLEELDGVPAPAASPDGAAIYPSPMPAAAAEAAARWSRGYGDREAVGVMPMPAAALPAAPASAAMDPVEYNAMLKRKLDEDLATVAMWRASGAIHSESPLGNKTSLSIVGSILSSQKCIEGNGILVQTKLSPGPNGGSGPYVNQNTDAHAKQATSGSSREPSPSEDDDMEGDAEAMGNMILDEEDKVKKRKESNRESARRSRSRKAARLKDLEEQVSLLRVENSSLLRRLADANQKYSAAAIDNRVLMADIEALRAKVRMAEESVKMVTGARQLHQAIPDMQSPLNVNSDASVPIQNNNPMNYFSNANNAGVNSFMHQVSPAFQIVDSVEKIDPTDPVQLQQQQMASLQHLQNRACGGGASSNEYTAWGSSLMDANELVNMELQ
In short: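 Transcription factors, each fused N-terminally to a polyhistidine tag and DsRed, were expressed in E. coli BL21-CodonPlus and purified on Ni–NTA. A custom Agilent array was made double-stranded by primer extension with Cy5-dUTP and blocked with 2% BSA. It was incubated with 200 nM protein in PBS, 2% BSA, salmon testes DNA and 50 µM zinc acetate at 25 °C for 1 h, then washed. The binding signal is per-feature fluorescence intensity (arbitrary units) read on an Axon 4000B scanner.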

Row | Sequence | binding signal
1 | CATAGATGGGCTCATCAGTAATGCTCCATATCAACACGACCGGAGTCACCTAGTGCAG | 35200 fluorescence intensity (a.u.)
2 | GGAGGTGGGGATGGTGGGAGGTTTTGGTTTGGTAAAATAGCGGAGTCACCTAGTGCAG | 4910 fluorescence intensity (a.u.)
3 | TAAAATTTAAATTTTGGCTAATAAGTATAAGCATAACTGTCGGAGTCACCTAGTGCAG | 34300 fluorescence intensity (a.u.)
4 | GCTTCCCGCACGACACCTGTCCACACAAATCTTAGAGCAACGGAGTCACCTAGTGCAG | 41400 fluorescence intensity (a.u.)
5 | TAGCGCGGCTGCACAGTACAGTCCGACGTCACAGCTCACTCGGAGTCACCTAGTGCAG | 49200 fluorescence intensity (a.u.)
6 | AACCATAATGTTTGTGACACATTAAGGGCCTGTTCACTTTCGGAGTCACCTAGTGCAG | 3660 fluorescence intensity (a.u.)
7 | AACTTCTCAATGTGTGGCCCCGAGCTGTGGCTTCACAGCTCGGAGTCACCTAGTGCAG | 63300 fluorescence intensity (a.u.)
8 | CTACACACGAGACGTGCAAACCTGCAGATTTTGTTACTTGCGGAGTCACCTAGTGCAG | 4830 fluorescence intensity (a.u.)
9 | TCTCCCCAGATTTCCCCTTCCATTCCGCCTCCCGATCGCTCGGAGTCACCTAGTGCAG | 43300 fluorescence intensity (a.u.)
10 | TTTTAGTATATTTATATACTTTGTGCAAGGTGACATGTACCGGAGTCACCTAGTGCAG | 3440 fluorescence intensity (a.u.)
11 | AAAACAAATATAGAGGAGACAGCTCATTTTATTTCCTTGACGGAGTCACCTAGTGCAG | 3340 fluorescence intensity (a.u.)
12 | AGCATGCACCTTGATCACGGGAACGAGCTAGCGAGAGGCACGGAGTCACCTAGTGCAG | 3720 fluorescence intensity (a.u.)
13 | GCAATCTTTGCCTTGGTCCTCTTGAAGTCTTTGGCGGTATCGGAGTCACCTAGTGCAG | 27700 fluorescence intensity (a.u.)
14 | GCTGGGTTTTCGAGGAGGCCTGACTGGATCATACTCGACTCGGAGTCACCTAGTGCAG | 3250 fluorescence intensity (a.u.)
15 | GTTGTCAAATGAGTCAATTAGATATTTCCAACCCACACTACGGAGTCACCTAGTGCAG | 4900 fluorescence intensity (a.u.)
16 | AAATTGCCACGTAAGTGCCATGTCATATGAAGACCGAGTCCGGAGTCACCTAGTGCAG | 17800 fluorescence intensity (a.u.)
17 | TGGGAGCGCTGGGGCTGGCCATCTCTCCTTGCCTGCTGTGCGGAGTCACCTAGTGCAG | 29400 fluorescence intensity (a.u.)
18 | GATTGTTGGTAGCTAGGTAGCTGTGGCCAAGAAAGTGAGACGGAGTCACCTAGTGCAG | 3810 fluorescence intensity (a.u.)
19 | CCGCCTTGCGTGGCTGAACTTCTTCTGATGGTCCCCGCCTCGGAGTCACCTAGTGCAG | 3290 fluorescence intensity (a.u.)
20 | TGAAAATCGCATACTAATTAGCTATTAGTCATGAGCTCTTCGGAGTCACCTAGTGCAG | 3590 fluorescence intensity (a.u.)
21 | CCACCAGCCCGGTGGGATCCCGCCACGTCAGCGTGACCCGCGGAGTCACCTAGTGCAG | 22600 fluorescence intensity (a.u.)
22 | GCTACACTTAACGCTGTCCACAACTCCACATACGCGTTACCGGAGTCACCTAGTGCAG | 3330 fluorescence intensity (a.u.)
23 | CGACAGCGGAACGTGAGCTCTGGGGCGACGACGGCGGCAACGGAGTCACCTAGTGCAG | 46800 fluorescence intensity (a.u.)
